The campaign covered roughly 310,000 compounds. About 18,000 (5.8%) were called active. About 22% were inconclusive and are not listed. Calls follow the shape of the dose curve; as a rule, active = well fitted inhibition curve with a large enough effect; inconclusive = small, poorly fitted or top-dose-only effect, or another doubt; inactive = no such curve, though single readings can be large or run the other way. What follows is part of a selection rich in actives, with near analogues and random picks from the rest. Where a call stands in place of a potency, no number is given.
Experiment: Primary qHTS for delayed death inhibitors of the malarial parasite plastid, 48 hour incubation
Settings: P. falciparum luciferase growth in erythrocytes; series mostly up to 28.7 µM
In short: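 Read-out is firefly luciferase luminescence from an integrated reporter in P. falciparum, so falling signal marks reduced parasite growth. Infected erythrocytes were at 2% hematocrit and 0.1% parasitemia (final) in Albumax-supplemented RPMI 1640.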
In the case of `COc1cccc(/C=C/C(=O)OCC(=O)N2CCCc3ccccc32)c1`, the Potency is reported as “inactive”. With `COc1ccc(NC(=O)CC2SC(N3CCCCC3)=NC2=O)cc1OC` (stereo unspecified) the Potency was “inactive”. In the case of `COc1cc(OC)c(C(=O)OCC(=O)N2CC(=O)Nc3ccccc32)cc1OC`, the Potency is reported as “inactive”. For `CC(=O)c1ccc2c(c1)c1ccccc1n2CC(C)C`, the Potency was “inactive”. With `CCN(CC(=O)Nc1c(F)cccc1F)C(=O)c1ccc(S(=O)(=O)N2CCCCC2)cc1` the Potency was “inactive”. For `Cc1cccc(CN2CCC(CNC(=O)Nc3ccc(F)c(Cl)c3)CC2)c1`, the Potency was 10.4 µM (active). For `CCCc1nn(C)c2c(=O)[nH]c(-c3cc(S(N)(=O)=O)ccc3OCC)nc12`, the Potency was “inactive”. With `Cc1cc(NC(=O)COc2ccccc2C#N)no1` the Potency was “inactive”. In the case of `O=C(CCn1nnc2ccccc21)OCC(=O)c1ccc([N+](=O)[O-])cc1`, the Potency is reported as “inactive”. For `COc1ccccc1C(c1nnnn1CC1CCCO1)N1CCN(c2ccccc2)CC1` (stereo unspecified), the Potency was 11.7 µM (active). With `Cc1cccc(-[n+]2c(-c3cccc(Br)c3)[nH]c3nc4ccccc4nc32)c1` the Potency was 13.1 µM (active). For `CC(C)C(c1nnnn1CCc1ccccc1)N1CCN(C(=O)c2ccco2)CC1` (stereo unspecified), the Potency was “inactive”. For `CCC(C)(C)n1nnnc1CN1CCN(c2nc3ccc(C)cc3cc2C#N)CC1`, the Potency was “inactive”. With `Cc1ccccc1N1CCN(C2CCCN(C(=O)c3cn4c(C)cccc4n3)C2)CC1` (stereo unspecified) the Potency was “inactive”. For `CSCCC(NC(=O)c1ccccc1)C(=O)N1CCCCCCC1` (stereo unspecified), the Potency was “inactive”. For `Nc1ccn(C2CC(O)C(CO)O2)c(=O)n1` (stereo unspecified), the Potency was “inactive”. In the case of `COc1ccc(C(CNC(=O)c2cc3c(s2)CCCC3)N2CCOCC2)cc1` (stereo unspecified), the Potency is reported as “inactive”. With `CCOc1cc(C2/C(=C(/O)c3ccc(S(=O)(=O)N4CCCCC4)cc3)C(=O)C(=O)N2CCOC)ccc1O` (stereo unspecified) the Potency was “inactive”. With `COC(=O)c1cc(CNC(=O)CC(C)c2ccccc2)ccc1OC` (stereo unspecified) the Potency was “inactive”. In the case of `Cn1ncc2c(N3CCCCC3)nc(NCCCO)nc21`, the Potency is reported as “inactive”. In the case of `CCCc1cc(=O)oc2c(C)c(OCC(=O)NCc3ccccn3)ccc12`, the Potency is reported as “inactive”. For `Cc1ccc(/C([O-])=C(/C(=S)NCc2ccco2)[n+]2ccccc2)cc1[N+](=O)[O-]`, the Potency was 10.4 µM (active). With `CCCCc1ccc(NC(=S)NCCCN2CCOCC2)cc1` the Potency was “inactive”. With `COc1ccc2c(c1)OC(O)(C(F)(F)C(F)F)CC2=O` (stereo unspecified) the Potency was 3.29 µM (active). In the case of `CC(=O)c1c(C)n(-c2ccc(N(C)C)cc2)c2ccc(OCC(N)=O)cc12`, the Potency is reported as 11.7 µM (active). In the case of `Cc1ccc(S(=O)(=O)Oc2ccc(/C=N/NC(=O)c3ccncc3)cc2)cc1`, the Potency is reported as “inactive”. In the case of `OCC1(CCOc2ccccc2)CCN(Cc2cn[nH]c2-c2ccccc2)CC1`, the Potency is reported as “inactive”. For `c1ccc(NCc2cccc3ccccc23)nc1`, the Potency was “inactive”. In the case of `O=C(NC1CCc2ccccc21)C12CN(Cc3ccccc3)CC1C(c1cccc([N+](=O)[O-])c1)=NO2` (stereo unspecified), the Potency is reported as 3.7 µM (active). For `CCSc1nnc(NC(=O)Cc2ccccc2OC)s1`, the Potency was “inactive”. For `COc1ccc(-c2nn(-c3ccccc3)cc2C(=O)Nc2nccs2)cc1OC`, the Potency was 13.1 µM (active). With `COc1cccc(NS(=O)(=O)c2ccc(-c3coc(C)n3)cc2)c1` the Potency was “inactive”. With `CC1CCCCC1NC(=O)COC(=O)Cc1ccc(Cl)cc1` (stereo unspecified) the Potency was “inactive”. For `CCCCCOc1ccc(/C=C/C(=O)NCCc2nc3ccccc3[nH]2)cc1OC`, the Potency was 10.4 µM (active). With `NS(=O)(=O)c1ccc(CCNC(=O)COC(=O)COc2cccc(C(F)(F)F)c2)cc1` the Potency was “inactive”. In the case of `COc1ccccc1CSc1nc2ccccc2[nH]1`, the Potency is reported as “inactive”. For `COc1ccc(C2=NN(C(C)=O)C(c3ccccc3)C2)cc1` (stereo unspecified), the Potency was “inactive”. For `Cc1cc2c(cc1C)NC(c1ccccn1)C1=C(CC(C)(C)CC1=O)N2` (stereo unspecified), the Potency was 10.4 µM (active). For `COc1ccc(C(=O)c2c(C)c(CCC#N)n3ccccc23)c(OC)c1`, the Potency was “inactive”. With `O=C(Nc1ccccn1)C1CCN(S(=O)(=O)c2ccc3c(c2)OCCO3)CC1` the Potency was “inactive”. For `Cc1cc(=O)[nH]c(Nc2cccc(Br)c2)n1`, the Potency was “inactive”. In the case of `Cc1cc(C)cc(OCC(=O)Nc2ccc(N3CCOCC3)cc2N2CCOCC2)c1`, the Potency is reported as 11.7 µM (active). In the case of `O=S(=O)(c1ccccc1)N(Cc1cccc(F)c1)c1ccccc1`, the Potency is reported as “inactive”. In the case of `CCN(CC)c1ccc([N+](=O)[O-])cc1C(=O)O`, the Potency is reported as “inactive”. With `COc1ccccc1N(CC(=O)Nc1ccccc1C(=O)N1CCCC1)S(C)(=O)=O` the Potency was “inactive”. In the case of `COCCNc1nc(N)c([N+](=O)[O-])c(NCCO)n1`, the Potency is reported as “inactive”. In the case of `CC(=O)N1CCCc2cc(S(=O)(=O)N3CCCC(C(=O)NCc4ccc(Cl)cc4)C3)ccc21` (stereo unspecified), the Potency is reported as “inactive”. In the case of `Cc1noc(C)c1C(=O)NCCc1ccc(S(N)(=O)=O)cc1`, the Potency is reported as “inactive”. For `CCOCc1nnc(NC(=O)CCS(=O)(=O)Cc2ccccc2)s1`, the Potency was “inactive”. In the case of `COC(=O)c1ccc(C(=O)NC2CC(C)(C)Cc3c2cnn3-c2ccc(F)cc2)nc1` (stereo unspecified), the Potency is reported as “inactive”. In the case of `COc1ccc(-c2cnc(SCCNC(=O)c3ccc4c(c3)OCO4)[nH]2)cc1`, the Potency is reported as “inactive”. With `CCOC(=O)c1cccc(NC(=O)C2CCN(c3ncnc4c3nc3n4CCCCC3)CC2)c1` the Potency was “inactive”. With `O=C(CSCc1ccccc1)N1CCc2ccccc21` the Potency was “inactive”. In the case of `CCCc1c(C(=O)O)cnn1-c1ccc(Cl)cc1`, the Potency is reported as “inactive”. For `Cc1cc(OCCCN2CCN(Cc3ccccc3)CC2)ccc1[N+](=O)[O-]`, the Potency was “inactive”. For `CCN(CC(=O)NCC(=O)Nc1cccc(C)c1C)Cc1ccccc1`, the Potency was “inactive”. For `Cc1cc(C)nc(NS(=O)(=O)c2ccc(N3C(=O)C4CCCCC4C3=O)cc2)n1` (stereo unspecified), the Potency was “inactive”. With `CCOc1ccc(CN(C)C(=O)c2ccc(=O)[nH]c2)cc1` the Potency was “inactive”. In the case of `CCc1ccccc1NC(=O)/C(=C/c1ccccc1)c1ccccc1`, the Potency is reported as 5.22 µM (active). In the case of `Cc1cc(C)nc(-n2nc(C)cc2NC(=O)c2ccc(F)cc2F)n1`, the Potency is reported as 10.4 µM (active). In the case of `COc1cc(OC)cc(C(=O)NC2CCN(C(=O)N3c4ccccc4Sc4ccccc43)CC2)c1`, the Potency is reported as 13.1 µM (active). In the case of `O=C(COC(=O)Cc1ccc(F)cc1)Nc1cc(S(=O)(=O)N2CCOCC2)ccc1N1CCCC1`, the Potency is reported as “inactive”. In the case of `CC1C(=O)Nc2ccccc2N1C(=O)c1c(F)cccc1F` (stereo unspecified), the Potency is reported as “inactive”. With `Cc1ccc(S(=O)(=O)N2CCN(c3ccccc3)CC2)cc1C` the Potency was “inactive”. For `CCOc1ccc(S(=O)(=O)N2CCN=C2Cc2ccccc2)cc1C`, the Potency was “inactive”. In the case of `O=C(/C=C/c1ccco1)NC(=S)N1CCCCC1`, the Potency is reported as “inactive”.

Reference: PubChem BioAssay AID504832 (National Center for Advancing Translational Sciences (NCATS), 2011)
Potency is read from the fitted curve at half-maximal effect.
